Bioassay records as filed in PubChem BioAssay.
Sampled rows, rich in hits. Any-hit rate of the full collection: about 19%.
TDP1 inh – qHTS Assay for Inhibitors of Tyrosyl-DNA Phosphodiesterase (TDP1). AID 485290, 2010. recombinant TDP1, AlphaScreen DNA substrate cleavage. Potency, µM (highest dose often 130 µM), for the others: at the highest dose activity change, negative = inhibition, hits mostly inhibitors. 350,000 compounds, 0.28% hits; also: potency is read from the fitted curve at half-maximal effect; % is scaled to controls: 0 for no effect and ±100 for the full control effect; nearly all actives have a fitted effect of over 40% in size
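Enzyme-compound mixtures sat 15 min at room temperature, followed by a 5 min reaction with 15 nM final substrate and 10 min with AlphaScreen beads. Recombinant human Tdp1 was used at 1 nM final.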
TGFb SMAD3 inh – qHTS for Inhibitors of TGF-b | HepG2 CAGA-GFP TGF-b/SMAD3 reporter, GFP fluorescence, 18 h; TGF-beta stimulated, 500 pg/mL final | Potency, µM (series often up to 46.1 µM), without a hit: at the top dose activity, negative = inhibition, actives largely listed as inhibitors | 410,000 compounds, 1.2% hits | AID 588855, 2011; also: potency is read from the fitted curve at half-maximal effect; % is scaled to controls: 0 for no effect and ±100 for the full control effect; nearly all actives have a fitted effect of over 65% in size
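TGF-beta reporter screen: HEPG2 CAGA-GFP, 1% FBS, 500 pg/mL TGF-beta final, 18 h; per-cell GFP summed per well; curves fitted and categorized by class.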
TDP1 cell noCPT – qHTS for Inhibitors of human tyrosyl-DNA phosphodiesterase 1 (TDP1): qHTS in cells in absence of CPT. DT40 Tdp1-/- hTDP1 cells, no CPT, ATP luminescence, 48 h. Potency, µM (doses to about 46.2 µM), for inactives: at the highest dose activity change, negative = growth inhibition, usual class: inhibitors. 420,000 compounds, 15% hits; also: potency is read from the fitted curve at half-maximal effect; % is scaled to controls: 0 for no effect and ±100 for the full control effect; nearly all actives have a fitted effect of over 55% in size
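No-CPT arm: Tdp1-/-;hTDP1 DT40 cells (400/well) plus compounds, incubated ≥48 hr at 37 °C. Readout CellTiter-Glo luminescence.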
DT40 TDP1 CPT – qHTS for Inhibitors of human tyrosyl-DNA phosphodiesterase 1 (TDP1): qHTS in cells in presence of CPT. Potency, µM (series often up to 46.2 µM), for inactives: top-dose activity change, negative = growth inhibition, hits mostly inhibitors. 420,000 compounds, 12% hits. chicken DT40 Tdp1-/-;hTDP1 cells + 20 nM CPT, ATP luminescence, 48 h; also: potency is read from the fitted curve at half-maximal effect; % is scaled to controls: 0 for no effect and ±100 for the full control effect; nearly all actives have a fitted effect of over 55% in size
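Chicken DT40 Tdp1-/- cells complemented with human TDP1, 400 cells/well, exposed to compounds plus 20 nM camptothecin for at least 48 h at 37 C; viability read as ATP content by CellTiter-Glo luminescence.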
HepG2 tox – qHTS for Inhibitors of TGF-b: Cytotox Counterscreen. HepG2 CAGA-GFP viability, ATP luminescence, 18 h. Potency, µM (highest dose often 46.1 µM), for the others: at the top dose activity change, negative = cytotoxicity, actives largely listed as cytotoxic. 410,000 compounds, 0.76% hits; also: potency is read from the fitted curve at half-maximal effect
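CellTiter-Glo luminescence gave cytotoxicity after 18 hours at 37 degrees C. The cells were HepG2 CAGA-GFP in 1% FBS DMEM, stimulated with 500 pg/mL TGF-beta after compound addition. %Activity was normalised to no-cell wells (complete cell-killing) and DMSO (no toxicity), and curves were fitted and classified.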
IL1B secr inh – qHTS for Inhibitors of Inflammasome Signaling: IL-1-beta AlphaLISA Primary Screen. activity change, % at 57.5 µM. THP-1 LPS/ATP IL-1B secretion, AlphaLISA, 16 h; active compounds read low. 360,000 compounds, 4.7% hits; in the data active = activity change below about -50%; inconclusive = mostly about -30% to -49%; also: % is scaled to controls: 0 for no effect and ±100 for the full control effect
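THP-1 cells pretreated 1 hr with compounds (up to 57.5 uM final), then stimulated with LPS (250 ng/mL final) plus ATP (1.25 mM final); secreted IL-1B measured by AlphaLISA after 16 hr, decreased signal indicating inhibition.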
An asterisk follows results filed as active; ? = inconclusive; nt = no result shown; [ ] = remark or other dose. Unless noted, calls follow the shape of the dose curve; as a rule, active = well fitted curve in the direction sought with a large enough effect; inconclusive = small, poorly fitted or top-dose-only effect, or another doubt; inactive = no such curve, though single readings can be large; an effect the other way counts as inactive or inconclusive.

SMILES | TDP1 inh | TGFb SMAD3 inh | TDP1 cell noCPT | DT40 TDP1 CPT | HepG2 tox | IL1B secr inh
O=C(CSc1nc(-c2ccccc2)no1)N1CCCCC1 | 3% | ? | 3.7µM* | ? | -6% | nt
O=C(COC(=O)/C=C/c1ccc(OC(F)F)cc1)Nc1cccc(S(=O)(=O)N2CCOCC2)c1 | -2% | 13% | 21µM* | ? | -7% | -11
CCc1ccc(S(=O)(=O)N(C(=O)Oc2ccccc2)c2ccc3oc(C)c(C(=O)OC)c3c2)cc1 | 3%[12.3 µM] | -8% | 2.9µM* | 3.7µM* | -11% | nt
Cc1c(-c2ccc(/C=N/NC(=O)C(=O)Nc3ccccc3F)o2)cccc1[N+](=O)[O-] | -3% | -4% | -18% | 2% | 8% | 5
CSCCC(c1nc2ccccc2[nH]1)n1c(=O)c(-c2ccco2)nc2ccccc21 (stereo not drawn) | nt | nt | 23µM* | 12µM* | nt | ?
N#Cc1ccc(C(=O)NC(=S)N2CCN(C=O)CC2)cc1 | 1% | 21% | -5% | -3% | -2% | 9
O=C(O)c1ccc(N/N=C/c2ccc3nccnc3c2)cc1 | -3% | -2% | 12µM* | 12µM* | -58% | -9
COc1cc(N)ccc1NC(=O)c1cc2ccccc2o1 | 9% | 16% | -4% | -6% | -4% | -11
CCCOC(=O)c1ccc(NC(=O)CSC2=Nc3ccccc3C3CC=NN23)cc1 (stereo not drawn) | 1% | -1% | ? | 23µM* | 18% | 45
COc1ccc(CCNC(=O)CSCC(=O)Nc2cc(S(C)(=O)=O)ccc2Cl)cc1 | 1% | -5% | 9.2µM* | -4% | 0% | 2
CC(=O)N1CCCc2cc(S(=O)(=O)N3CCCC3)ccc21 | 1% | 0% | 6% | 3% | 7% | 26
Nc1nc(=S)c2n[nH]nc2[nH]1 | 1% | -22% | ? | ? | -28% | nt
COc1cc(CNc2ccc3[nH]c(=O)[nH]c3c2)ccc1OCc1ccc(Cl)cc1 | 5% | 11µM* | ? | ? | -54% | -2
COC(=O)c1sccc1S(=O)(=O)N1CCN(c2ccc(C)cc2C)CC1 | 3% | -14% | 23µM* | ? | -40% | nt
CC(C)Cn1c(N)c(C(=O)COC(=O)c2cc(C3CC3)nc3ccccc23)c(=O)n(C)c1=O | 8% | ? | 21µM* | ? | -17% | -4
O=C(N/N=C/c1cccc(Oc2ccccc2)c1)c1cccc(Br)c1 | -4% | ? | 21µM* | ? | -18% | 6
Cc1ccc2nc(-c3cccc(Cl)c3)c(Cc3cccc(F)c3)n2c1 | nt | nt | ? | ? | nt | 0
O=C(NCC(=O)N1CCN(Cc2ccccc2)CC1)c1cc(Cl)cc([N+](=O)[O-])c1 | 0% | -35% | ? | 16µM* | -4% | 9
